Data taken from the supplement of paper PMC11219838.

Test system: Caenorhabditis elegans L1 (N2)
Assay: survival and reproduction score of C. elegans L1 (0: 0-10 living worms, 1: 11-20, 2: 21-50, 3: >50, 4: overgrown) (score 0-4); higher = more worms, less nematicidal, active = 1 or less; extreme values may be limits of the assay
Settings: 60 µM; 6 days; temperature: 20 °C
Summary of the method: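 Compound was pinned to a final 60 µM (0.6% v/v DMSO) into 96-well wells, each holding about 20 synchronized C. elegans N2 L1s and E. coli HB101 in liquid NGM. After 6 days of shaking at 200 rpm and 20 °C in sealed plates, the worms in each well were examined. The ordinal readout of survival and reproduction, based on living worms per well, was assessed under a dissection microscope. On this scale 0 meant 0–10 worms and 4 meant overgrown, starved wells, and two biological replicates were averaged.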

SMILES | survival and reproduction score
COc1ccc(-c2nnc(SCC(=O)c3ccc(C)o3)o2)cc1 | 2 (inactive)
Cc1ccccc1-c1noc(COc2ccccc2)n1 | 4 (inactive)
O=C(CSc1nnc(-c2ccccc2)o1)Nc1cccc(F)c1 | 4 (inactive)
Brc1ccccc1-c1nc(-c2ccccc2)no1 | 0 (active)
Cc1ccc(OCc2nc(-c3ccccc3)no2)cc1C | 4 (inactive)
CCc1nnc(NC(=O)CSc2nnc(-c3cccc(C)c3)o2)s1 | 4 (inactive)
CCOc1nc(-c2ccc(C)cc2)ccc1-c1noc(-c2ccco2)n1 | 4 (inactive)
Cc1cccc(OCc2nc(-c3ccccc3Cl)no2)c1 | 4 (inactive)
c1cncc(-c2noc(COc3cccc4ccccc34)n2)c1 | 4 (inactive)
Cc1ccccc1OCc1nc(-c2cccc(NC(=O)c3ccco3)c2)no1 | 4 (inactive)
COc1ccc(-c2nnc(SCC(=O)Nc3ccc(Br)cc3C)o2)cc1 | 4 (inactive)
Cc1ccc(Cl)cc1NC(=O)CSc1nnc(-c2ccncc2)o1 | 4 (inactive)
Cc1ccccc1CSc1nnc(-c2ccccc2Cl)o1 | 4 (inactive)
CCN(CC)C(=O)CSc1nnc(-c2ccc(Cl)cc2Cl)o1 | 4 (inactive)
O=C(CSc1nnc(-c2ccccc2)o1)Nc1ccc2ccccc2c1 | 4 (inactive)
Cc1cccc(OCc2nc(-c3ccccc3)no2)c1 | 1.5 (inactive)
CC(Oc1ccccc1)c1nc(-c2ccccn2)no1 (stereo not drawn) | 4 (inactive)
Cc1cc(Cl)ccc1OCc1nc(-c2ccccc2)no1 | 4 (inactive)
